# MEKK3 PB1 HTS: MEKK3-MEK5 PB1 interaction, increase or decrease | 1.4% of 290,000 active | binding response (% of control), % at 10 µM | Q99759 | bead-based flow cytometry, Alexa488-MEK5 binding to MEKK3; actives lie on both sides; 0 = blocked by unlabeled MEK5, 100 = vehicle | AID 1529;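 active = binding response more than 3 SD above or below the average of its plate-row segment, actives on both sides; inconclusive = wells at one plate position flagged as instrument error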;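 note: Alexa488 bead fluorescence after subtracting the streptavidin-only scavenger bead signal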
# FID counter: displaces DNA intercalator in HCV helicase counter-screen | DNA fluorescent intercalator displacement, fluorescence | inhibition, % at 7.9 µM | 0.17% of 290,000 active; in the data active = inhibition above about 37%;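 note: 0% = vehicle and 100% = reference compound; higher means more ethidium bromide displaced from hairpin DNA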
# dFosB act-1: mouse delta FosB homodimer activation; P13346; activation, % at 25 µM; AID 493131; purified delta FosB, TAMRA-CDK5 oligo fluorescence polarization; percent of positive-control signal above neutral wells; 0.99% of 340,000 active;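 active = mean activation above about 17%, with every replicate also reaching it, limit read from the data, passing the limit was not always enough; inconclusive = only one of the two conditions met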
# Target sequence (P13346 whole entry, looked up): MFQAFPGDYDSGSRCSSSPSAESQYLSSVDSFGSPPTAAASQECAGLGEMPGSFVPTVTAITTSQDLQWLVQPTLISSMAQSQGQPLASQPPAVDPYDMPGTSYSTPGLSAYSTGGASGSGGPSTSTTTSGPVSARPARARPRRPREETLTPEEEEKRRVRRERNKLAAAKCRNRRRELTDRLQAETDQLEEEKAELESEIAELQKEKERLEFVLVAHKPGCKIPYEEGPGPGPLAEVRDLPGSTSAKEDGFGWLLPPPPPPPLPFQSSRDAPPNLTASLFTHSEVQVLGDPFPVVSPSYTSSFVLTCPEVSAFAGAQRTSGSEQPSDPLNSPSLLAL
# MEKK2wt PB1 HTS: raises or lowers MEK5 binding to wildtype human MEKK2 PB1 domain. Q9Y2U5. bead flow cytometry, Alexa488-MEK5 binding to MEKK2 WT; actives lie on both sides. binding response (% of control), % at 10 µM. 1.1% of 290,000 active. AID 1531; in the data active = binding response below about 67% or above about 130%; inconclusive = no clear call, values can overlap the other calls; inactive = in between
# MEKK2mut PB1 HTS: signal of MEK5 binding to mutant human MEKK2 PB1 domain | AID 1530 | bead flow cytometry, Alexa488-MEK5 binding to MEKK2 mutant | percent response, % at 10 µM | 0.35% of 290,000 active; in the data active = percent response above about 24%, passing the limit was not always enough
# dFosB act-2: enhances mouse delta FosB homodimer binding to DNA; shares compounds with dFosB act-1; purified delta FosB, TAMRA-CDK5 oligo fluorescence polarization; normalised: neutral wells 0, positive control 100; activation, % at 24.9 µM; 2,400 tested, under 10 active; AID 588690;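 active = highest replicate activation at or above 34% and every replicate reaching that threshold; inconclusive = meets only one of the two criteria; inactive = meets neither criterion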;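 note: higher polarization means more probe DNA bound by delta FosB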
# Numbers without * were called inactive; ? = inconclusive; · = not tested or not shown. Shown are actives, neighbours in structure and some others; about 2.9% of the full set was active somewhere.
SMILES,MEKK3 PB1 HTS,FID counter,dFosB act-1,MEKK2wt PB1 HTS,MEKK2mut PB1 HTS,dFosB act-2
CSc1ccccc1NC(=O)Nc1cccc(Cl)c1Cl,101,-8,26*,97,2,0
Cc1cc(C)c2nc(-c3ccccn3)cc(C(=O)NCc3ccc(S(N)(=O)=O)cc3)c2c1,105,-11,65*,94,4,-1
COc1ccccc1NC(=O)Nc1nnc(CC(=O)Nc2cccc(C)c2)s1,112,-14,32*,114,4,5
O=C(Cc1csc(Nc2nc(=S)[nH]c3ccccc23)n1)NCc1ccccc1Cl,85,-2,49*,90,-5,7
O=C(CNCc1ccc(Cl)cc1)Nc1ccc(C(=O)N2CCCCC2)cc1,100,-1,-15,99,3,·
COc1cc(/C=C2\SC(=O)N(CC(=O)Nc3ccccc3F)C2=O)cc(Cl)c1O,107,0,3,101,6,·
Nc1cc2c(cc1[N+](=O)[O-])OCCOCCOCCO2,106,1,-4,98,-5,·
O=C(NCc1ccccc1Br)c1ccc2c(c1)OCCO2,105,-10,-10,102,1,·
Cc1cc(NC(=O)Cn2c(=O)n(Cc3ccccc3)c(=O)c3ccccc32)no1,·,-5,52*,·,·,-8
NC(N)=NS(=O)(=O)c1ccc(N/C=C/C(=O)c2ccc(Cl)c(Cl)c2)cc1,103,-7,46*,98,0,4
Cc1nc2cc(C(=O)OCC(=O)Nc3ccc(C#N)cc3)ccc2n1-c1ccccc1,98,-26,-18,96,-2,·
Cn1c(=O)c2c(ncn2CC(=O)Nc2nc(-c3ccc(F)c(F)c3)cs2)n(C)c1=O,102,-6,32*,104,0,9
COc1cccc(NC(=O)NC2(C(F)(F)F)Oc3ccccc3O2)c1,103,9,-6,107,3,·
O=C(NCCC1=CCCCC1)C(=O)NCc1ccccc1,108,-2,0,99,-1,·
CC(C)C[C@H]1CNC(=S)N1CC1CCCN1C[C@H](CC(C)C)N1C[C@H](Cc2ccc(O)cc2)N(CC2CCCCC2)C1=S (some centres not stated),·,·,27*,·,·,5
CC(=O)c1ccc(NS(=O)(=O)c2ccc(N/C=C/C(=O)c3ccc(F)cc3)cc2)cc1,96,1,44*,94,-16,3
COc1cc(C(CCN2CCOCC2)c2c(OC)cc(OC)c3c(-c4ccccc4)cc(=O)oc23)cc(OC)c1OC (configuration not stated),·,·,-13,·,·,·
CCOc1cc(/C=C(/C#N)c2nc3ccccc3[nH]2)ccc1Oc1ccc([N+](=O)[O-])cn1,104,0,50*,104,3,7
Cc1ccc(C(=O)OCC(=O)Nc2ccc3c(c2)OCCO3)cc1C,·,·,22*,·,·,-14
CCOC(=O)c1c(C)[nH]c2cc(Br)c(OC)cc12,105,2,18*,106,9,5
Cc1nc([N+](=O)[O-])c(SCC(O)CCl)n1Cc1ccc(Cl)cc1 (configuration not stated),96,-6,-9,94,-3,·
CCc1ccc(N(CC(=O)Nc2ccccc2C(=O)N2CCCC2)S(C)(=O)=O)cc1,96,-35,-5,95,2,·
CCN(CC)S(=O)(=O)c1cc(C(=O)OCC(=O)c2ccc3c(c2)NC(=O)CO3)ccc1F,99,-2,20*,96,0,1
CN(C)S(=O)(=O)c1ccc2oc(SCC(N)=O)nc2c1,104,3,-9,106,3,·
O=C(CN1CCC(NC(=O)Nc2ccccc2-c2ccccc2)CC1)NCc1ccco1,105,1,10,106,7,·
SMILES,MEKK3 PB1 HTS,FID counter,dFosB act-1,MEKK2wt PB1 HTS,MEKK2mut PB1 HTS,dFosB act-2
CSc1nc2n(n1)C(C)C1=C(CCCC1=O)N2 (configuration not stated),98,0,4,101,-1,·
O=C(COc1ccccc1C(=O)O)Nc1nc2ccc([N+](=O)[O-])cc2s1,96,11,25*,98,-4,0
CC(=O)c1ccc(NC(=O)CN2CCC(C(=O)c3ccc(F)cc3)CC2)cc1,105,-5,-12,110,6,·
COCCCNC(=O)C1CCN(C(=O)c2cc3sccc3n2Cc2ccc(F)cc2)CC1,·,-56,-4,·,·,·
CC(C)c1cc(C(=O)OCC(=O)N2CCN(C(=O)c3ccco3)CC2)c(O)c(C(C)C)c1,107,-20,-14,110,9,·
O=[N+]([O-])c1ccccc1/C=C/CN1CCN(Cc2ccc3c(c2)OCO3)CC1,103,29,-1,105,2,·
O=C(COC(=O)c1cccnc1Nc1ccccc1F)NCc1ccc2c(c1)OCO2,90,0,55*,89,-4,3
O=C(c1cc2ccccc2o1)N1CCN(S(=O)(=O)c2ccc(F)c(F)c2F)CC1,·,·,33*,·,·,-1
CC(=O)c1ccc(-c2cc([C@H]3[C@H]4C=CC[C@@H](C)[C@@H]4C(=O)N3Cc3ccccc3)ccc2F)cc1,94,·,-2,87,2,·
COc1ccc(-n2c(=O)c3c4c(sc3n(CC(N)=O)c2=O)CCCCC4)cc1,103,-5,30*,99,3,-1
COc1ccc2cc(CN(CC3COCCO3)S(=O)(=O)c3ccc(Cl)cc3)c(=O)[nH]c2c1 (configuration not stated),108,-7,39*,110,14,-1
Cc1nc2cc(N3CCCCC3)c(NC(=O)c3ccncc3)cc2c(=O)n1Cc1ccccc1,106,0,24*,108,3,6
COc1cc(NC(=O)c2ccccc2)c(OC)cc1NC(=O)Cc1ccc(Br)cc1,103,-13,21*,103,4,8
CCN(CC)CCSc1nc(O)c(-c2ccccc2)c(=O)n1-c1ccccc1,102,-6,2,104,4,·
COc1cccc(CN2CCNC(=O)C2CC(=O)N2CCCCO2)c1OC (configuration not stated),91,-6,1,91,-6,·
CO/N=C1\CCCc2c(C(=O)NN)sc(SC)c21,91,-3,-7,88,-5,·
COc1ccc(CCNC(=O)CNS(=O)(=O)c2ccc(Br)cc2)cc1,·,·,-1,·,·,·
COc1ccc(-n2nc(C(=O)NCC(=O)Nc3cccc(Cl)c3)c3ccccc3c2=O)cc1,85,4,39*,82,-7,5
COc1ccc2c(c1)c(=O)c(C(=O)c1ccc(C)cc1)cn2CC(=O)Nc1ccc(F)cc1,115,-9,22*,104,-2,-1

# Compound activity from PubChem.
